# Assay results: PubChem BioAssay (NCATS)
# Inconclusive results are not listed. A call without a number means that no potency is given here. A number with no mark means an inactive call. Active and inactive are the calls of the source. Calls follow the shape of the dose curve; as a rule, active = well fitted inhibition curve with a large enough effect; inconclusive = small, poorly fitted or top-dose-only effect; inactive = flat fitted curve, though single readings scatter.
# Experiment: P-glycoprotein substrates identified in KB-8-5-11 adenocarcinoma cell line, qHTS therapeutic library screen (AID 1346987); also: nearly all actives have a fitted effect of over 65% in size; as to activity change, negative = cytotoxicity: series mostly up to about 44 µM
# How it was run: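 P-gp-mediated resistance screen: KB-8-5-11 cells treated 72 h with compounds in dose-response. CellTiter-Glo viability.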
# Potency is read from the fitted curve at half-maximal effect.
smiles,measurement,value
N#Cc1cc(CN2CCC(Nc3ncnc4sc(Cl)cc34)CC2)ccc1F,Potency,9.2 µM (active)
Cn1ncc(Cl)c1-c1cc(C(=O)N[C@H](CN)Cc2cccc(F)c2)sc1Cl,Potency,18.4 µM (active)
NCCC[C@H](N)C(=O)O,Potency,inactive
O=C(NCCO)c1cccc(-c2cc(Nc3ccc(OC(F)(F)F)cc3)ncn2)c1,Potency,inactive
CCOC(=O)Cc1cccc(-c2cc(CCCCCCc3ccc(O[C@H]4O[C@H](COC(C)=O)[C@@H](OC(C)=O)[C@H](OC(C)=O)[C@@H]4OC(C)=O)c(-c4cccc(CC(=O)OCC)c4)c3)ccc2O[C@H]2O[C@H](COC(C)=O)[C@@H](OC(C)=O)[C@H](OC(C)=O)[C@@H]2OC(C)=O)c1,Potency,inactive
Fc1ccc(-c2nc(-c3c(F)cccc3F)[nH]c2-c2ccncc2)cc1,Potency,inactive
C=C1/C(=C/C=C2\CCC[C@@]3(C)C2CCC3[C@H](C)/C=C/[C@@H](O)C2CC2)C[C@@H](O)C[C@@H]1O (some centres not stated),Potency,inactive
C[C@@H]1C[C@H]2O[C@@]3(O[C@@H]2C(C)(C)O)C(O)[C@@]2(C)C4CCC5C(C)(C)[C@@H](O[C@H]6OC[C@H](O)[C@@H](O)[C@@H]6O)CC[C@@]56C[C@@]46CC[C@]2(C)C13 (some centres not stated),Potency,inactive
Cc1cn(CCN2CCN(c3ccccc3-c3cc(C#N)cc(C(=O)NCCCN4CCCC4)c3)CC2)c2ccccc12,Potency,18.4 µM (active)
COc1cc(C(=O)NCC2(N(C)C)CCCC2)cc(OC)c1OCc1ccccc1,Potency,inactive
C=C(C)C(=O)O[C@H]1/C(C=O)=C\CC/C(CO)=C/[C@H]2OC(=O)C(=C)[C@@H]2[C@@H]1OC,Potency,inactive
CCCN(CCc1ccsc1)C1CCc2c(O)cccc2C1 (configuration not stated),Potency,inactive
C/C=C/C=C/C=C/C(=O)O[C@@H]1C=C(CO)C(O)(C(=O)OC)[C@@]2(C)CCCC(C)(C)C12 (some centres not stated),Potency,inactive
O=C(NCC(=O)N1CCCC1)Nc1ccc2cnccc2c1,Potency,inactive
COC(C)=O,Potency,inactive
O=C(NCCCNc1nc(Nc2cccc(CN3CCOCC3)c2)ncc1C1CC1)C1CCC1,Potency,10.3 µM (active)
CN1CC(O)c2cc(N=NC(N)=O)c(O)cc21 (configuration not stated),Potency,inactive
CCC(C)C(=O)O[C@H]1[C@H](O)[C@@]2(COC(C)=O)C(CC1(C)C)C1=CCC3[C@@]4(C)CC[C@H](O[C@@H]5O[C@H](C(=O)O)[C@@H](O)[C@H](O)[C@H]5O)[C@@](C)(CO)C4CC[C@@]3(C)[C@]1(C)C[C@@H]2O (some centres not stated),"activity change, negative = cytotoxicity",-11.3% [at 9.29 µM]
COc1c(C(O)CC(C)C)ccc2c1C(=O)OCc1cc(C)cc(O)c1O2 (configuration not stated),Potency,inactive
Cc1cc2c(c(=O)o1)C=C1CC[C@H]([C@H](C)Cn3cnc(=N)c4[nH]cnc43)C[C@@H]1O2,Potency,inactive
Cn1ncc2cc(-c3cnc(N)c(Cl)c3N3CCC4(CCNC4=O)CC3)ccc21,Potency,inactive
C[C@H]1CC[C@@]2(OC1)O[C@H]1CC3[C@@H]4CC[C@@H]5C[C@@H](O[C@@H]6O[C@H](CO)[C@@H](O[C@@H]7O[C@@H](C)[C@H](O)[C@@H](O)[C@H]7O)[C@H](O)[C@H]6O[C@@H]6O[C@H](CO)[C@@H](O)[C@H](O)[C@H]6O)CC[C@]5(C)C4CC[C@]3(C)[C@H]1[C@@H]2C (some centres not stated),outcome,inactive [at 9.29 µM]
CN[C@@H]1CCc2[nH]c3ccc(C(N)=O)cc3c2C1,Potency,inactive
COc1ccc(NC(=O)c2ccc(-c3ccc(-c4nnc(C)o4)cc3C)cc2)cc1N1CCN(C)CC1,Potency,inactive
CC1(C)CC[C@]2(C(=O)O)CC[C@]3(C)C(=CCC4[C@@]5(C)C[C@@H](O)[C@H](O)C(CO)(CO)C5CC[C@]43C)C2[C@@H]1O (some centres not stated),Potency,7.96 µM (active)
CC(C)c1cc(-c2ccc(F)c3ccccc23)nc(N)n1,Potency,inactive
COc1ccc([C@H]2OC[C@H]3O[C@@H](O[C@H]4[C@@H]2NC[C@@H]4O)[C@H](O)[C@H]3O)cc1,Potency,1.61 µM (active)
C/C=C(\C)C(=O)OC1C(C)C2(O)C(C=C(CO)CC3(O)C(=O)C(C)=CC32)C2C(C)(C)C12OC(C)=O (configuration not stated),Potency,inactive
C=C1C(=O)O[C@@H]2[C@H]3C(C)=CC(=O)C3=C(C)[C@@H](OC(=O)/C(C)=C\C)[C@H](O)[C@@H]12,Potency,inactive
CC1(CO)CC2C(O)C3=C(CC(C)(O)C2C1)C(=O)OC3 (configuration not stated),Potency,inactive
C=C1C(=O)O[C@@H]2C=C(COC(C)=O)CC/C=C(\CO)CC[C@@H]12,Potency,inactive
CNC(=O)c1ccc2c(c1)CCO[C@H]2CCN1CCN(c2ccc(OC)cc2)CC1,Potency,inactive
